About 7,900 targets were measured; listed, in parts, are those with a hit and a random draw of the rest. About 0.6% of all pairs of compound and target were hits. A number with no mark means an inactive call.

These results are taken from the supplement of paper PMC10849652.

Assay in all cases: log2 fold change, soluble protein after heating vs DMSO (PISA); higher = thermal stabilisation; K562 cells, 10 uM, 30 min; active = over 0.2 and 3.5 SD of the protein, either way, in both replicates (recomputed)
Compound in assay [1]: C1=CC=C(C=C1)[C@H](COC2=CC3=C(C=C2)NC(=O)N3)NC(=O)C4=CC=CN(C4=O)CC5=CC(=C(C=C5)F)F
Put shortly:
(§1)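 Soluble protein was quantified by TMTpro 16plex LC-MS/MS after channel sums were equalised. It was obtained as the supernatant after 21,000xg for 90 min from pooled aliquots of K562 cells (2×10^6 cells/mL, 10 μM compound, 30 min) heated for 3 min across 48°C-58°C and extracted in PBS with 0.5% NP-40 at 4°C. Thermal stability values are relative to control samples and come from duplicates. They are given as log2 fold changes.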

Compound in assay [2]: CC1=C(SC2=C1C(=N[C@H](C3=NN=C(N32)C)CC(=O)N)C4=CC=C(C=C4)Cl)C
Put shortly:
as §1

Compound in assay [3]: CC1=C2C(=CC=C1)N=C(N(C2=O)C3=CC=CC=C3C)CN4C=NC5=C(N=CN=C54)N
In outline:
as §1

Compound in assay [4]: Cc1sc2c(c1C)C(c1ccc(Cl)cc1)=N[C@@H](CC(=O)OC(C)(C)C)c1nnc(C)n1-2
Put shortly: as §1

Compound in assay [5]: c1ccc([C@@H]2C[C@H]2NC2CCNCC2)cc1
Put shortly:
as §1

UniProt Q12824, sequence (Q12824 whole entry, looked up): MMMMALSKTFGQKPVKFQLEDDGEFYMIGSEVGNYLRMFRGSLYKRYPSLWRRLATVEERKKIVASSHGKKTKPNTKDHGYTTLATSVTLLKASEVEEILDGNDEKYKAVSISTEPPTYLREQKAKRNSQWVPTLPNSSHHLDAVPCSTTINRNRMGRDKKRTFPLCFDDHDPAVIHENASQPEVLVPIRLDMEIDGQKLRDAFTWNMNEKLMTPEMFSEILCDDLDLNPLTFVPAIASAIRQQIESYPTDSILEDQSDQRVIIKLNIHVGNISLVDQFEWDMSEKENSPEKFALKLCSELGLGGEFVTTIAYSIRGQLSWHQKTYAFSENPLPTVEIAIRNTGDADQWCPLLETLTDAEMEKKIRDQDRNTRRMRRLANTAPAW
UniProt Q9NZD8, sequence (Q9NZD8 whole entry, looked up): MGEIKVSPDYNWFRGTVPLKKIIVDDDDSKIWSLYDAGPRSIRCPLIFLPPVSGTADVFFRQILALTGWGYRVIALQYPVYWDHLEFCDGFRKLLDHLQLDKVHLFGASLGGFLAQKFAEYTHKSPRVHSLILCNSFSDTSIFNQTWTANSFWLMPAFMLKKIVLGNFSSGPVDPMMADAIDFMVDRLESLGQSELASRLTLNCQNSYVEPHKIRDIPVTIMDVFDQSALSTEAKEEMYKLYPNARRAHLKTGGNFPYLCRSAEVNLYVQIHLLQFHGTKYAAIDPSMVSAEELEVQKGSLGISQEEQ
UniProt Q9C0B7, sequence (Q9C0B7 whole entry, looked up): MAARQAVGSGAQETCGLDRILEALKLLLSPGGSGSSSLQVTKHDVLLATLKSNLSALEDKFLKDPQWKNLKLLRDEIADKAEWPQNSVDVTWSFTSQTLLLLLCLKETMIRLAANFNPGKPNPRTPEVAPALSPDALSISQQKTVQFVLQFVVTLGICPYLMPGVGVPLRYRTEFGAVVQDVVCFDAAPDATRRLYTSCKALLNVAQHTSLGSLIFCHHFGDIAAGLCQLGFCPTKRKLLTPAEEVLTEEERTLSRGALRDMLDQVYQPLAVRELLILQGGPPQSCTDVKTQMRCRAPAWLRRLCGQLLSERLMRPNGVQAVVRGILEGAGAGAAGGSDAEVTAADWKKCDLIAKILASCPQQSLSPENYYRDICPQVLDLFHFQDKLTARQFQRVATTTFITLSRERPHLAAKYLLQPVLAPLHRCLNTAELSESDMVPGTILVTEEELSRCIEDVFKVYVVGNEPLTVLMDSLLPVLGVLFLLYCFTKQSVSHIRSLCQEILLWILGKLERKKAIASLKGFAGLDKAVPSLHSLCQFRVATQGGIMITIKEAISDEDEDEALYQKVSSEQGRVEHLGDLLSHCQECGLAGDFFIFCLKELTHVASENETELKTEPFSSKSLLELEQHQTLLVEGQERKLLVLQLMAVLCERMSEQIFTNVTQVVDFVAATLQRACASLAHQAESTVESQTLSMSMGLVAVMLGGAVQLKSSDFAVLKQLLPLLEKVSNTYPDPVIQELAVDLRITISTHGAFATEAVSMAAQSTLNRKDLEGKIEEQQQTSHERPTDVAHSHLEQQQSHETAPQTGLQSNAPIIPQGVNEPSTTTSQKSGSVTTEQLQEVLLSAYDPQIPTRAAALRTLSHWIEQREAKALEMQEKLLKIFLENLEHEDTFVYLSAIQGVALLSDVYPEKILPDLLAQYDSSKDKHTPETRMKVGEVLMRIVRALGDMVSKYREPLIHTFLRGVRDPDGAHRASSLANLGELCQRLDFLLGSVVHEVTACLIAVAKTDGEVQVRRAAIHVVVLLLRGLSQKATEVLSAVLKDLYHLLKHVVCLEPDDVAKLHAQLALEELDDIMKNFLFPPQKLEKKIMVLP
UniProt Q9Y6J9, sequence (Q9Y6J9 whole entry, looked up): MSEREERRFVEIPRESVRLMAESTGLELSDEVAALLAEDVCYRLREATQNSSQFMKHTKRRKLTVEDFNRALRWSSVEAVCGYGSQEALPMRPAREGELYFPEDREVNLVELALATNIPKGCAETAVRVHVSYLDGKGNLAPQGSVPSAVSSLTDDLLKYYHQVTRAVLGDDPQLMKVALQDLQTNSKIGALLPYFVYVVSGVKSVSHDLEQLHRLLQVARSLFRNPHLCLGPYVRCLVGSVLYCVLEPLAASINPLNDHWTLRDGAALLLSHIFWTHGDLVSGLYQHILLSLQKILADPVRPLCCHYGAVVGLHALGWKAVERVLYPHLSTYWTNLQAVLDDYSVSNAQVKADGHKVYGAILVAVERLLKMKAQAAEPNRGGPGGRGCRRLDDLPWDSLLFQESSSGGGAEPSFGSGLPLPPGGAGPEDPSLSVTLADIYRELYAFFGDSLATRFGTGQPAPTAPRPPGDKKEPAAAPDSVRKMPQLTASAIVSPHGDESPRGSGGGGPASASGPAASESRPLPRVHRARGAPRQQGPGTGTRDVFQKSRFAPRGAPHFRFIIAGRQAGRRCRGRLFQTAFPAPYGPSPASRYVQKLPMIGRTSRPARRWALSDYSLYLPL
UniProt Q96BW9, sequence (Q96BW9 whole entry, looked up): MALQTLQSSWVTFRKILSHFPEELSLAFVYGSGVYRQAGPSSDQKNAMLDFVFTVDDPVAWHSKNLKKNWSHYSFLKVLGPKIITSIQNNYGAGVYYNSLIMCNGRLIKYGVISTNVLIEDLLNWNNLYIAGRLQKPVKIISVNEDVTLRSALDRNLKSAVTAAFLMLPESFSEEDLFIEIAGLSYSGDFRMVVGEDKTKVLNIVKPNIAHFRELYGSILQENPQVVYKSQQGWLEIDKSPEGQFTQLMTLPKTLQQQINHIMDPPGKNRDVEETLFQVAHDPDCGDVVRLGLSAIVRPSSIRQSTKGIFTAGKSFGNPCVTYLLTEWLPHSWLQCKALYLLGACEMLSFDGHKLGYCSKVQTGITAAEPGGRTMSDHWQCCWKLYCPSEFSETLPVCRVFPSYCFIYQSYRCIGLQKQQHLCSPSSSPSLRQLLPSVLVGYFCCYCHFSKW
UniProt Q9UBP0, sequence (Q9UBP0 whole entry, looked up): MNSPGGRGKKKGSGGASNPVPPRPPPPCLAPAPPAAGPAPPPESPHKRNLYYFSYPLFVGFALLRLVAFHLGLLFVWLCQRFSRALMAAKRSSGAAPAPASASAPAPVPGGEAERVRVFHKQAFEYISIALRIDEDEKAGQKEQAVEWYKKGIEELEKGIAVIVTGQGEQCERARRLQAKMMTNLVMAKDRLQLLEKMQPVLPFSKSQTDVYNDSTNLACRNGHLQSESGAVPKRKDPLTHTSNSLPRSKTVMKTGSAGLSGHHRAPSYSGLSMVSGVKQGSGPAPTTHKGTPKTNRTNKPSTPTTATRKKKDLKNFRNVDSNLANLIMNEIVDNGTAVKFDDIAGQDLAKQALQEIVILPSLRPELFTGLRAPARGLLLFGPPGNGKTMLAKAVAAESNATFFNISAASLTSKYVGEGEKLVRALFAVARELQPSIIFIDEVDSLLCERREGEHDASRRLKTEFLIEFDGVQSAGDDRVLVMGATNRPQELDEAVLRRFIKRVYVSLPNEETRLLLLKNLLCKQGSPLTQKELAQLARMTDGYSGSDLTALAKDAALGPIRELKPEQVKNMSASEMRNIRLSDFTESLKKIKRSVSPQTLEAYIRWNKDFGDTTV
UniProt Q15527, sequence (Q15527 whole entry, looked up): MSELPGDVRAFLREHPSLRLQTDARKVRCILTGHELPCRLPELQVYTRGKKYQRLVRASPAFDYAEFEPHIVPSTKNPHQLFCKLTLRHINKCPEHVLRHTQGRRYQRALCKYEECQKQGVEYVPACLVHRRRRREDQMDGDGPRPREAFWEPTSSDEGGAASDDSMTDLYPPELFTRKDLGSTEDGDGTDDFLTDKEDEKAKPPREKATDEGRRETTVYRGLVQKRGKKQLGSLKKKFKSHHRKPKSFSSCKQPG
UniProt Q96BZ9, sequence (Q96BZ9 whole entry, looked up): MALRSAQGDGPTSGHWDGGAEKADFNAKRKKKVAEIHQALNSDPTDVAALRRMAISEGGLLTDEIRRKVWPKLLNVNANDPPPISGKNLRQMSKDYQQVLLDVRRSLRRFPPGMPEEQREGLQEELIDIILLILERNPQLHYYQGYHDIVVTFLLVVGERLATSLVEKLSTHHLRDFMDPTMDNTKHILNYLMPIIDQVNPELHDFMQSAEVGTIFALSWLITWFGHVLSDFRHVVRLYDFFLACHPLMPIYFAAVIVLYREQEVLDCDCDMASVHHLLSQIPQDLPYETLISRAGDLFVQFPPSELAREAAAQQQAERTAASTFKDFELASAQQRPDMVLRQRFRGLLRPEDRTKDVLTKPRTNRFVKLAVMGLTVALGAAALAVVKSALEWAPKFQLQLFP
UniProt Q9BW92, sequence (Q9BW92 whole entry, looked up): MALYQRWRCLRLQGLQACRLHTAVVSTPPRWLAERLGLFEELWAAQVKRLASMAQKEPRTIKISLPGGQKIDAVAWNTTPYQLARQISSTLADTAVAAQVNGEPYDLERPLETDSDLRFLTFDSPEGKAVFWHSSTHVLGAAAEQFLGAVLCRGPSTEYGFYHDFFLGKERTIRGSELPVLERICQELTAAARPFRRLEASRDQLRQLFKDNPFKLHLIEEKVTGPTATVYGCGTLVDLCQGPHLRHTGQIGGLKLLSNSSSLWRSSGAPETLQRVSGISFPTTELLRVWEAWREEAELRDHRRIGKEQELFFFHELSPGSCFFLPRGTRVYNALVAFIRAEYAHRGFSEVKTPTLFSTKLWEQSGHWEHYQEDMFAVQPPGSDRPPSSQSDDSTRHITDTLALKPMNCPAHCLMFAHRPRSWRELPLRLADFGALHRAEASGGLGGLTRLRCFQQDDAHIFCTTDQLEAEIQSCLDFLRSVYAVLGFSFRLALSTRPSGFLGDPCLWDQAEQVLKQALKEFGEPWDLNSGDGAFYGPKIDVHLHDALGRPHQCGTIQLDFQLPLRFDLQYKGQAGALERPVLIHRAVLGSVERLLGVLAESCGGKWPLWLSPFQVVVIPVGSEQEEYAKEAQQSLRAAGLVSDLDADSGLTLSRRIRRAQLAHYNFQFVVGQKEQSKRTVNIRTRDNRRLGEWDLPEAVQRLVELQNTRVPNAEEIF

TARS2 (UniProt Q9BW92): the log2 fold change in assay [1] was -0.018; in assay [2], 0.025; in assay [3], 0.101; in assay [4], -0.019; in assay [5], -0.023.
SURF2 (UniProt Q15527): the log2 fold change was 0.056 in assay [1]; -0.018 in assay [2]; 0.033 in assay [3]; -0.047 in assay [4]; -0.044 in assay [5].
TAMM41 isoform 3 (UniProt Q96BW9): the log2 fold change in assay [1] is -0.012; in assay [2] it was 0.1; in assay [3], 0.09; in assay [4] it was -0.06; in assay [5] it was 0.001.
For SPAST (UniProt Q9UBP0) the same measures were -0.057, 0.026, 0.117, -0.016 and -0.085.
Regarding SMARCB1 (UniProt Q12824), the log2 fold change in assay [2] was 0.057; in assay [3] it was -0.041; in assay [4], 0.015; in assay [5], 0.18.
For the target TBC1D20 isoform 3 (UniProt Q96BZ9), the log2 fold change in assay [1] is 0.017; in assay [2], 0.069; in assay [3] it was -0.021; in assay [5] it was -0.403 (active).
For the target TAF6L (UniProt Q9Y6J9), the log2 fold change was -0.209 in assay [2], 0.048 in assay [4] and 0.073 in assay [5].
As to TAOK2 (UniProt Q9UL54), in assay [4], the log2 fold change was 0.026.
With TANGO6 (UniProt Q9C0B7), the log2 fold change was -0.139 in assay [1], 0.052 in assay [2], 0.018 in assay [4] and -0.086 in assay [5].
As to SPG21 (UniProt Q9NZD8), the log2 fold change in assay [1] is -0.128; in assay [2], -0.035; in assay [3], 0.031; in assay [4], -0.062; in assay [5], -0.02.
